# Source: PubChem BioAssay (EPA / NIEHS)
# Inconclusive results are not listed. The source made the active and inactive calls. Rule for the calls, unless noted: active = hit-call score of the fitted dose curve at least 0.9, where 1 is the maximum; inconclusive = response in the unintended direction; inactive = score below 0.9.
# Tests used:
# [1] = ATG_FoxO_CIS: Attagene CIS-FACTORIAL HepG2 Assay for human Forkhead box O (FoxO) (AID 2282943; active = hit-call score of the fitted dose curve at least 0.9, where 1 is the maximum; inactive = score below 0.9); details: HepG2 Attagene cis-reporter, FoxO element, mRNA; actives raise or lower the signal
# Method in brief: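 Values reflect reporter mRNA induction or loss in HepG2 cells 24 h post-dosing, fitted bidirectionally with DMSO as negative control and baseline. Detection used RT-PCR and fluorescence capillary electrophoresis.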
# [2] = ATG_GRE_CIS: Attagene CIS-FACTORIAL HepG2 Assay for human Glucocorticoid Response Elements (GRE) (AID 2282947; active = hit-call score of the fitted dose curve at least 0.9, where 1 is the maximum; inactive = score below 0.9); details: HepG2 GRE cis-reporter, Attagene multiplex mRNA; actives raise or lower the signal
# Method in brief: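 Cells (HepG2) bearing transfected cis-promoter reporter transcription units were treated with chemical for 24 hours. Reporter mRNA was measured via RT-PCR with capillary electrophoresis, and activity was fitted in both directions relative to DMSO.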
# [3] = biological target: Heat shock factor protein 1 (Homo sapiens) (UniProt Q00613); experiment: ATG_HSE_CIS: Attagene CIS-FACTORIAL HepG2 Assay for human Heat Shock Transcription Factor 1 (HSE) (AID 2282953; active = hit-call score of the fitted dose curve at least 0.9, where 1 is the maximum; inactive = score below 0.9); details: HepG2 HSE cis-reporter, Attagene RNA transcription; actives raise or lower the signal
# Method in brief: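 Cells were transfected with cis-element-driven reporter constructs, dosed for 24 h, then total RNA was reverse-transcribed and reporter cDNA amplified, FAM-labelled and digested with HpaI. Fragments were resolved by capillary electrophoresis; gain or loss was fitted against DMSO.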
# [4] = ATG_PBREM_CIS: Attagene CIS-FACTORIAL HepG2 Assay for human Phenobarbital-responsive Enhancer Module (PBREM) (AID 2282955; active = hit-call score of the fitted dose curve at least 0.9, where 1 is the maximum; inactive = score below 0.9); details: HepG2 PBREM cis-reporter, Attagene multiplexed transcription; actives raise or lower the signal
# Method in brief: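 Endogenous transcription factors in human liver HepG2 cells drive a PBREM cis-element reporter, whose transcript level after 24 h treatment is quantified by RT-PCR with capillary electrophoresis; activity fitted in both directions against DMSO.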
# [5] = ATG_RORE_CIS: Attagene CIS-FACTORIAL HepG2 Assay for human RAR-related Orphan Receptor Element (RORE) (AID 2282959; active = hit-call score of the fitted dose curve at least 0.9, where 1 is the maximum; inactive = score below 0.9); details: HepG2 Attagene cis-factorial RORE reporter, mRNA; actives raise or lower the signal
# Method in brief: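 Transient MRTU transfection of human HepG2 liver cells (FuGene 6); 24 h compound exposure; TriZol RNA, oligo(dT) RT, PCR, FAM labeling, HpaI cut, CE fragment analysis. DMSO = negative control/baseline.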
# [6] = ATG_M_06_TRANS: Attagene TRANS-FACTORIAL HepG2 Assay for M06 Transcription Factor (Internal Marker) (AID 2282983); details: HepG2 Attagene TRANS M06 internal marker reporter
# Method in brief: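 Background control endpoint: reporter mRNA from transiently transfected HepG2 after 24 h dosing, detected by RT-PCR with capillary electrophoresis fluorescence. Analysed for gain versus DMSO.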
# [7] = ATG_NRF2_ARE_CIS: Attagene CIS-FACTORIAL HepG2 Assay for human Nuclear Factor Erythroid 2 Related Factor 2 (NFR2) response to Antioxidant Response Elements (ARE) (AID 2282992; active = hit-call score of the fitted dose curve at least 0.9, where 1 is the maximum; inactive = score below 0.9); details: HepG2 Attagene ARE/NRF2 reporter, transcription factor activity; actives raise or lower the signal
# Method in brief: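 Using transiently transfected HepG2 cells exposed for 24 h, reporter mRNA levels were determined by RT-PCR with fluorescent primer extension and capillary electrophoresis, analysed for gain or loss of signal against DMSO.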
# [8] = biological target: Nuclear receptor subfamily 1 group I member 2 (Homo sapiens) (UniProt O75469); experiment: ATG_PXR_TRANS: Attagene TRANS-FACTORIAL HepG2 Assay for human Pregnane X Receptor (PXR) (AID 2283008)
# Method in brief: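 Multiplexed TRANS reporter panel in HepG2; this component tracks PXR-Gal4-driven reporter mRNA after 24 h dosing, measured by RT-PCR with capillary electrophoresis fluorescence, fitted against DMSO.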
# [9] = biological target: Cellular tumor antigen p53 (Homo sapiens) (UniProt P04637); experiment: TOX21_p53_BLA_p2_ratio: Tox21 HCT-116 p53 Agonism Beta-lactamase Assay, Ratio, Phase 2 (AID 2283592)
# Method in brief: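 Plated HCT116 p53-bla cells (4000/well) received compound after 5 h, then 16 h at 37C/5% CO2. CCF4-AM added, 2 h RT. Ratio of 460 to 530 nm emission taken as the p53 reporter signal.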
# [10] = biological target: Cellular tumor antigen p53 (Homo sapiens) (UniProt P04637); experiment: TOX21_p53_BLA_p5_ratio: Tox21 HCT-116 p53 Agonism Beta-lactamase Assay, Ratio, Phase 5 (AID 2283599)
# Method in brief: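 HCT-116 cells carrying a p53-inducible beta-lactamase reporter were seeded at 4000 cells/well and dosed after 5 h with compound in DMSO (217-fold dilution). After 16 h at 37C, CCF4-AM substrate was added for 2 h, and the 460/530 nm emission ratio was scored as gain-of-signal versus DMSO.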
# [11] = TOX21_p53_BLA_p5_viability: Viability Assessment in the Tox21 HCT-116 p53 Agonism Beta-lactamase Assay, Phase 5 (AID 2283600)
# Method in brief: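 Workflow: seed 4000 cells per well, wait 5 h, add compounds (DMSO, 217-fold dilution), incubate 16 h, load CCF4-AM 2 h, add CellTiter-Glo, read luminescence after 30 min.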
# [12] = biological target: Cellular tumor antigen p53 (Homo sapiens) (UniProt P04637); experiment: TOX21_p53_BLA_p4_ratio: Tox21 HCT-116 p53 Agonism Beta-lactamase Assay, Ratio, Phase 4 (AID 2283601)
# Method in brief: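 HCT116 cells carrying an inducible beta-lactamase reporter were plated at 4000 cells/well, rested 5 h, then exposed to compounds in DMSO (217-fold dilution) for 16 h at 37C. CCF4-AM substrate was loaded 2 h at room temperature; 460/530 nm emission ratio scored gain-of-signal versus DMSO.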
# [13] = ATG_M_19_CIS: Attagene CIS-FACTORIAL HepG2 Assay for M19 Transcription Factor (Internal Marker) (AID 2282939; active = hit-call score of the fitted dose curve at least 0.9, where 1 is the maximum; inactive = score below 0.9); details: HepG2 Attagene CIS-FACTORIAL M19 internal marker reporter; actives raise or lower the signal
# Method in brief: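 Background-control endpoint from a multiplexed HepG2 reporter panel. Cells carrying cis-regulated reporter constructs are treated 24 h, then reporter transcripts are amplified, fluorescently labelled and sized by capillary electrophoresis. DMSO defines baseline.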
# [14] = biological target: Hypoxia-inducible factor 1-alpha (Homo sapiens) (UniProt Q16665); experiment: ATG_HIF1a_CIS: Attagene CIS-FACTORIAL HepG2 Assay for human Hypoxia Inducible Factor 1 (HIF1A) (AID 2282951; active = hit-call score of the fitted dose curve at least 0.9, where 1 is the maximum; inactive = score below 0.9); details: HepG2 Attagene cis-factorial HIF1a reporter transcription; actives raise or lower the signal
# Method in brief: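 Transient MRTU transfection of human HepG2 liver cells, 24 h compound treatment, then total RNA isolation, oligo(dT) reverse transcription, PCR amplification, fluorescent labelling and capillary electrophoresis of reporter fragments. Gain or loss relative to DMSO.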
# [15] = biological target: Hepatocyte nuclear factor 4-alpha (Homo sapiens) (UniProt P41235); experiment: ATG_HNF4a_TRANS: Attagene TRANS-FACTORIAL HepG2 Assay for human Hepatocyte Nuclear Factor 4 alpha (HNF4a) (AID 2282982); details: HepG2 HNF4a transactivation reporter, mRNA readout
# Method in brief: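 In this trans-factorial format, a chimeric HNF4a-GAL4 fusion drives a GAL4-UAS reporter in transfected HepG2 liver cells. After 24 h treatment, reporter mRNA induction is measured by RT-PCR with capillary electrophoresis, relative to DMSO.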
# [16] = biological target: human Peroxisome Proliferator-activated Receptor alpha (PPARa), PPARA (gene 5465) (UniProt Q07869); experiment: ATG_PPARa_TRANS: Attagene TRANS-FACTORIAL HepG2 Assay for human Peroxisome Proliferator-activated Receptor alpha (PPARa) (AID 2283001);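 for AC50: potency for gain of reporter signal over DMSO so agonist or activator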
# Method in brief: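 Cells (HepG2) are transfected with multiple reporter transcription units, exposed to chemical for 24 h, then total RNA is reverse-transcribed and amplified. Labelled products are quantified by capillary electrophoresis; induction is referenced to DMSO.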
# [17] = biological target: Peroxisome proliferator-activated receptor gamma (Homo sapiens) (UniProt P37231); experiment: ATG_PPARg_TRANS: Attagene TRANS-FACTORIAL HepG2 Assay for human Peroxisome Proliferator-activated Receptor-gamma (PPARg) (AID 2283007)
# Method in brief: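 Transient transfection of HepG2 with GAL4-UAS-driven reporter units; chemical dosing 24 h; total RNA → oligo(dT) RT → PCR with reporter primers → 6-FAM primer extension → HpaI digest 2 h 37 C → capillary electrophoresis. Positive direction vs DMSO.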
# [18] = biological target: human Thyroid Receptor alpha (THRa1), THRA (gene 7067) (UniProt P10827); experiment: ATG_THRa1_TRANS: Attagene TRANS-FACTORIAL HepG2 Assay for human Thyroid Receptor alpha (THRa1) (AID 2283014)
# Method in brief: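 Reporter transcript induction, read by capillary electrophoresis of 6-FAM-labelled RT-PCR products, reflects activity of a transfected THRa1-Gal4 fusion in HepG2 liver cells. Cells were dosed for 24 h; activity was fitted in the positive direction against DMSO.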
# [19] = biological target: Retinoic acid receptor RXR-alpha (Homo sapiens) (UniProt P19793); experiment: ATG_RXRa_TRANS: Attagene TRANS-FACTORIAL HepG2 Assay for human Retinoid X Receptor alpha (RXRa) (AID 2283012)
# Method in brief: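 Measures exogenous chimeric NR-GAL4 activity in transfected HepG2 liver cells after 24 h of dosing. Induced reporter mRNA was detected by RT-PCR with capillary electrophoresis, and gain of signal was analysed against DMSO.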
# [20] = biological target: Cellular tumor antigen p53 (Homo sapiens) (UniProt P04637); experiment: TOX21_p53_BLA_p3_ratio: Tox21 HCT-116 p53 Agonism Beta-lactamase Assay, Ratio, Phase 3 (AID 2283596)
# Method in brief: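 Cells were seeded at 4000/well, rested 5 h at 37C, then dosed with DMSO compound solutions (217-fold dilution) for 16 h. CCF4-AM substrate was loaded for 2 h at room temperature, and the 460/530 nm emission ratio was fitted for gain of signal versus DMSO.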
# human Peroxisome Proliferator-activated Receptor alpha (PPARa), PPARA (gene 5465), sequence (Q07869 whole entry, looked up): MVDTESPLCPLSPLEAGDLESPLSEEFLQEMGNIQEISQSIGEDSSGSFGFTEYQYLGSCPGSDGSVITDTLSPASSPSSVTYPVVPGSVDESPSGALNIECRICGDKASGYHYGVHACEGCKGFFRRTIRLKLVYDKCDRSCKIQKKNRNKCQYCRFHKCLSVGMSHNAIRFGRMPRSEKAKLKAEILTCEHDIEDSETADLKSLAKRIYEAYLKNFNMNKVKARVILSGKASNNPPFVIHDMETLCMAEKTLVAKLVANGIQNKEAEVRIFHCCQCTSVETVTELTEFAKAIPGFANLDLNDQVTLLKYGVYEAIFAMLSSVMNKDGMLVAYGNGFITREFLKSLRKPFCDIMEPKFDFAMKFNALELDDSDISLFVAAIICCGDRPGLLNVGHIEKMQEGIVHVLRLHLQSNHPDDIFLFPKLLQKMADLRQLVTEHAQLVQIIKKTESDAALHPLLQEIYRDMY
# Cellular tumor antigen p53 (Homo sapiens), sequence (P04637 whole entry, looked up): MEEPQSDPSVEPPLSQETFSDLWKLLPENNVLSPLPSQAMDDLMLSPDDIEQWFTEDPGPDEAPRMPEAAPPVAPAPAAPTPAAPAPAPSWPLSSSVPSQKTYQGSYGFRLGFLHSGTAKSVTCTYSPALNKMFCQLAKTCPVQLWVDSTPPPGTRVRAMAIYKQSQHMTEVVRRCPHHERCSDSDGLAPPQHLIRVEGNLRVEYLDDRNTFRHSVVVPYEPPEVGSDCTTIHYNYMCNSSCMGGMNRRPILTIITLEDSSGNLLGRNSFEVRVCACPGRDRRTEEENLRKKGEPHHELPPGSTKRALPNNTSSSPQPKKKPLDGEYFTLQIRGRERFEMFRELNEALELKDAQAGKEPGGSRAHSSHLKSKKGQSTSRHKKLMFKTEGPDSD
# Retinoic acid receptor RXR-alpha (Homo sapiens), sequence (P19793 whole entry, looked up, the tested form may be a part): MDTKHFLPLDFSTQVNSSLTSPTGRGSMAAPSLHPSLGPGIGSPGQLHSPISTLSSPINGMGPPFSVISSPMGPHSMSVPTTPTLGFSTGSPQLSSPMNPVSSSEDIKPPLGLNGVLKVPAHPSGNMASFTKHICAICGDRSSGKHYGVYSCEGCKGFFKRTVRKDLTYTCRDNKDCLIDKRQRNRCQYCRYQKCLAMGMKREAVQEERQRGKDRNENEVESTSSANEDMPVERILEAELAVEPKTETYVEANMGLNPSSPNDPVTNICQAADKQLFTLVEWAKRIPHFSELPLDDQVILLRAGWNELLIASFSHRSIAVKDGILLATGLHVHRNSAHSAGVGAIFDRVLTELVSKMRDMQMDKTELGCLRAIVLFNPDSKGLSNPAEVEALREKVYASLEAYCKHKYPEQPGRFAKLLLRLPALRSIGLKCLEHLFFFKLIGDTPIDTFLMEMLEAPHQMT
# Heat shock factor protein 1 (Homo sapiens), sequence (Q00613 whole entry, looked up, the tested form may be a part): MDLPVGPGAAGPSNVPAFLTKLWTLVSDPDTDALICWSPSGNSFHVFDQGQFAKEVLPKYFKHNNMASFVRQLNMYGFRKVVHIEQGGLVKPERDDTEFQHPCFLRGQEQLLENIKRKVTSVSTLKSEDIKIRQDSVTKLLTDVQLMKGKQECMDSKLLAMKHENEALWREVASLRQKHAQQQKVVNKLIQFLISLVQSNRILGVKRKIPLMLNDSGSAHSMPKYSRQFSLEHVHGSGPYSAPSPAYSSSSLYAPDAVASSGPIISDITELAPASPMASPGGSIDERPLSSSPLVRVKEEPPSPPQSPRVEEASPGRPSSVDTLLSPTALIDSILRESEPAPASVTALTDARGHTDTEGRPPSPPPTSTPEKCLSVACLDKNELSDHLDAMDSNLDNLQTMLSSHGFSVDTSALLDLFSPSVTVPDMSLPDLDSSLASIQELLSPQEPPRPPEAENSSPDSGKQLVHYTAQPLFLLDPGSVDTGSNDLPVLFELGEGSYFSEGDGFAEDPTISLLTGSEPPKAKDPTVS
# Peroxisome proliferator-activated receptor gamma (Homo sapiens), sequence (P37231 whole entry, looked up, the tested form may be a part): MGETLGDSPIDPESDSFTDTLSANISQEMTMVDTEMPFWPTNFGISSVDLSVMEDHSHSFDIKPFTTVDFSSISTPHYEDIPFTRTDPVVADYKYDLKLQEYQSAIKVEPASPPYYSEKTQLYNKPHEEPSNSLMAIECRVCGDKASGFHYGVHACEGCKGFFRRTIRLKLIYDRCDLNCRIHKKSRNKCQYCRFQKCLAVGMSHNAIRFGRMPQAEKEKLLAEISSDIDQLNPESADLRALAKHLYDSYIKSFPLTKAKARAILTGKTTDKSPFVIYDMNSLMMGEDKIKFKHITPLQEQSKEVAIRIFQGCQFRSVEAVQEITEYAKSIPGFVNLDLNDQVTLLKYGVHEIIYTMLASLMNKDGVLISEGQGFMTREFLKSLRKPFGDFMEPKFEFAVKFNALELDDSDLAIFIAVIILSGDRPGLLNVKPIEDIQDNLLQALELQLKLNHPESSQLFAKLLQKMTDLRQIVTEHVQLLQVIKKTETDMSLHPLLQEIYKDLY
# Hypoxia-inducible factor 1-alpha (Homo sapiens), sequence (Q16665 whole entry, looked up, the tested form may be a part): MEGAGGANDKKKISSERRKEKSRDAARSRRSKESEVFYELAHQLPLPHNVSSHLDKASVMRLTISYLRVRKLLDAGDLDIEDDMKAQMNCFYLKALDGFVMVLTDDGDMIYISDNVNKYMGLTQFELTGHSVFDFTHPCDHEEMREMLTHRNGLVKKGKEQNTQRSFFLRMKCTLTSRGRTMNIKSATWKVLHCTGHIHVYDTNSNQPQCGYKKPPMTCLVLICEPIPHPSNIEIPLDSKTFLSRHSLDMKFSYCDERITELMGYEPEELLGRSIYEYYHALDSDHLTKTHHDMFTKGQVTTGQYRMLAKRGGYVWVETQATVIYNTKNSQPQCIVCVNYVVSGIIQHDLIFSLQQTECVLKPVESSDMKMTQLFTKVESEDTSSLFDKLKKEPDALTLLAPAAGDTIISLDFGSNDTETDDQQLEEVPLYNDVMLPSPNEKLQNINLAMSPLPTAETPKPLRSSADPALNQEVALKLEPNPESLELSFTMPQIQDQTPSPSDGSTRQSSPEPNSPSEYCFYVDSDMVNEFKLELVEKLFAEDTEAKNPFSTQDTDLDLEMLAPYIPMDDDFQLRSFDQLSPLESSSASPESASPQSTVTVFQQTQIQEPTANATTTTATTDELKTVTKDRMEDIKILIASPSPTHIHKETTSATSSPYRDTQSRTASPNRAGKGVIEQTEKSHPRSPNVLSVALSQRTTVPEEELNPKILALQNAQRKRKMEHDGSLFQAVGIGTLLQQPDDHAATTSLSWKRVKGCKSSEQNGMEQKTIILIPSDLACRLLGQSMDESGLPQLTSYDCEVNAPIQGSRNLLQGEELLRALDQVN
# Hepatocyte nuclear factor 4-alpha (Homo sapiens), sequence (P41235 whole entry, looked up, the tested form may be a part): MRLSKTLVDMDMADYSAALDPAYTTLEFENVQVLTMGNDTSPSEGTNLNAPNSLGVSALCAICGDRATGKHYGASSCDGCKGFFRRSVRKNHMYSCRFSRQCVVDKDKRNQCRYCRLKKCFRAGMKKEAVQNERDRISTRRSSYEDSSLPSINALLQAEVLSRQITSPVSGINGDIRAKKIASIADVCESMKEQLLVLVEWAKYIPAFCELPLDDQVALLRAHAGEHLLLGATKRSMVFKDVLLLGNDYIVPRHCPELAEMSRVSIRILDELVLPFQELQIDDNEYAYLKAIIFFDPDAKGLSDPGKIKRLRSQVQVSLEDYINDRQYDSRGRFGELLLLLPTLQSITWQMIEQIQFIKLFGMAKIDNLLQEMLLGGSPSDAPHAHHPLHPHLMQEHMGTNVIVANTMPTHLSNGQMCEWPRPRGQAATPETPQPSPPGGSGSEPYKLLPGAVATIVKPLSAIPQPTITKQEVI
# Nuclear receptor subfamily 1 group I member 2 (Homo sapiens), sequence (O75469 whole entry, looked up, the tested form may be a part): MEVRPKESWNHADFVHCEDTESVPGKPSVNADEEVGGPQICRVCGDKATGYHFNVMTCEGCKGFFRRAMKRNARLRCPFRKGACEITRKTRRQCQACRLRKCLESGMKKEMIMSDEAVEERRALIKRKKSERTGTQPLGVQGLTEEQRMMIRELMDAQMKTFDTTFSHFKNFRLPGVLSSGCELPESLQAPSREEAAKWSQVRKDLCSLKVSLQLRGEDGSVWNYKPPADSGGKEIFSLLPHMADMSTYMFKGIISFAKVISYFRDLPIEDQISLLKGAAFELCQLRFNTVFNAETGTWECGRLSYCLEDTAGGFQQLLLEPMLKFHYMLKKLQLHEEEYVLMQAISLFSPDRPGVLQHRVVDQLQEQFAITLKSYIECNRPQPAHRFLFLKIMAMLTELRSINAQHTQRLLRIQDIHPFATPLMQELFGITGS
# human Thyroid Receptor alpha (THRa1), THRA (gene 7067), sequence (P10827 whole entry, looked up, the tested form may be a part): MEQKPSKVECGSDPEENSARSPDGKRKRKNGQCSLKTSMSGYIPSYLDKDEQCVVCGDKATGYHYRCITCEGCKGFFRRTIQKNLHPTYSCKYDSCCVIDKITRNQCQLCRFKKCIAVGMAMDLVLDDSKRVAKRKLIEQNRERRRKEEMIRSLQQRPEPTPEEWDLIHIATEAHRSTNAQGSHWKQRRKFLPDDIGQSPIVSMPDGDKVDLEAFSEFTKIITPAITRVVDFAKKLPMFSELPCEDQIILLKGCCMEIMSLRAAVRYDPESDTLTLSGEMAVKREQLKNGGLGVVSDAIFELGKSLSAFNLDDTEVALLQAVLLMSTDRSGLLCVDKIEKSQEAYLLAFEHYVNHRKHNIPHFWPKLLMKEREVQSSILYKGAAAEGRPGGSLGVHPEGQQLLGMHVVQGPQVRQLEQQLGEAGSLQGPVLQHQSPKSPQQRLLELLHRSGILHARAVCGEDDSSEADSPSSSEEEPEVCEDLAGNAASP
structure (smiles),measurement,setting,value
CCOC(=O)COc1ccc(Cl)cc1Cl,outcome,[1],inactive
same,outcome,[2],inactive
same,outcome,[3],inactive
same,outcome,[4],inactive
same,outcome,[5],inactive
same,outcome,[6],inactive
same,outcome,[7],inactive
same,outcome,[8],inactive
same,outcome,[9],inactive
same,outcome,[10],inactive
same,outcome,[11],inactive
same,outcome,[12],inactive
Cl/C=C\CCl,outcome,[13],inactive
same,outcome,[1],inactive
same,outcome,[2],inactive
same,outcome,[14],inactive
same,outcome,[3],inactive
same,outcome,[4],inactive
same,outcome,[5],inactive
same,outcome,[15],inactive
same,outcome,[6],inactive
same,outcome,[16],inactive
same,outcome,[17],inactive
same,outcome,[8],inactive
same,outcome,[18],inactive
O=[N+]([O-])c1ccc(Cl)cc1,outcome,[1],inactive
same,outcome,[2],inactive
same,outcome,[14],inactive
same,outcome,[5],inactive
same,outcome,[15],inactive
same,outcome,[7],inactive
same,outcome,[16],inactive
same,outcome,[19],inactive
same,outcome,[9],inactive
same,outcome,[10],inactive
same,outcome,[11],inactive
same,outcome,[12],inactive
CCNCC,outcome,[1],inactive
same,outcome,[2],inactive
same,outcome,[14],inactive
same,outcome,[3],inactive
same,outcome,[6],inactive
same,outcome,[7],inactive
same,outcome,[16],inactive
same,outcome,[17],inactive
same,outcome,[19],inactive
same,outcome,[18],inactive
Nc1ccccc1,outcome,[13],inactive
same,outcome,[1],inactive
same,outcome,[2],inactive
same,outcome,[14],inactive
same,outcome,[3],inactive
same,outcome,[5],inactive
same,outcome,[6],inactive
same,outcome,[7],inactive
same,outcome,[16],inactive
same,outcome,[19],inactive
same,outcome,[18],inactive
same,outcome,[9],inactive
same,outcome,[20],inactive
same,outcome,[10],inactive
same,outcome,[12],inactive
N#Cc1cc(I)c(O)c(I)c1,outcome,[13],inactive
same,outcome,[1],inactive
same,outcome,[2],inactive
same,outcome,[14],inactive
same,outcome,[4],inactive
same,outcome,[5],inactive
same,outcome,[15],inactive
same,AC50,[7],28.3 µM (active)
same,AC50,[16],8.29 µM (active)
same,AC50,[17],10.7 µM (active)
same,outcome,[8],inactive
same,outcome,[19],inactive
same,outcome,[18],inactive
same,AC50,[9],9.91 µM (active)
same,AC50,[20],6.09 µM (active)
same,AC50,[10],55.8 µM (active)
same,outcome,[11],inactive
same,AC50,[12],13.9 µM (active)
c1ccc2c(c1)CCCC2,outcome,[2],inactive
same,outcome,[14],inactive
same,outcome,[3],inactive
same,outcome,[4],inactive
same,outcome,[15],inactive
same,outcome,[7],inactive
same,outcome,[19],inactive
same,outcome,[9],inactive
same,outcome,[20],inactive
same,outcome,[10],inactive
same,outcome,[11],inactive
same,outcome,[12],inactive
O=C(O)C(Br)Br,outcome,[13],inactive
same,outcome,[1],inactive
same,outcome,[2],inactive
same,outcome,[3],inactive
same,outcome,[4],inactive
same,outcome,[5],inactive
same,outcome,[15],inactive
same,AC50,[7],1.86 µM (active)
same,outcome,[19],inactive
same,outcome,[9],inactive
same,outcome,[20],inactive
same,outcome,[10],inactive
same,outcome,[11],inactive
same,outcome,[12],inactive
Cc1cc(C)c(C2=C(OC(=O)CC(C)(C)C)C3(CCCC3)OC2=O)c(C)c1,outcome,[2],inactive
same,AC50,[3],170 µM (active)
same,outcome,[4],inactive
same,outcome,[5],inactive
same,outcome,[15],inactive
same,outcome,[6],inactive
same,AC50,[7],160 µM (active)
same,AC50,[17],4.68 µM (active)
same,outcome,[8],inactive
C=CC(=O)OCCO,outcome,[13],inactive
same,outcome,[1],inactive
same,outcome,[2],inactive
same,AC50,[14],100 µM (active)
same,outcome,[3],inactive
same,outcome,[4],inactive
same,AC50,[5],59.1 µM (active)
same,outcome,[15],inactive
same,outcome,[6],inactive
same,outcome,[16],inactive
same,outcome,[8],inactive
same,outcome,[19],inactive
same,outcome,[18],inactive
same,outcome,[9],inactive
same,outcome,[20],inactive
same,outcome,[10],inactive
same,outcome,[11],inactive
same,outcome,[12],inactive
